The source made the active and inactive calls. How the source made its calls: active means hit-call score of the fitted dose curve at least 0.9, where 1 is the maximum; inactive means score below 0.9. Peptide text beside a SMILES is read from it.
Assay: ATG_GLI_CIS: Attagene CIS-FACTORIAL HepG2 Assay for human Zinc Finger Protein GLI1 (AID 2282945)
Settings: HepG2, Attagene cis-factorial reporter mRNA, GLI element; actives raise or lower the signal
Experimental: ATG_CIS is a cell-based, multiplexed-readout assay that uses HepG2, a human liver cell line, with measurements taken at 24 hours after chemical dosing in a 24-well plate.ATG_GLI_CIS is one of 52 assay component(s) measured or calculated from the ATG_CIS assay. It is designed to make measurements of mRNA induction, a form of inducible reporter, as detected with fluorescence intensity signals by Reverse transcription polymerase chain reaction (RT-PCR) and Capillary electrophoresis technology.Data from the assay component ATG_GLI_CIS was analyzed into 1 assay endpoint. This assay endpoint, ATG_GLI_CIS, was analyzed with bidirectional fitting relative to DMSO as the negative control and baseline of activity. Using a type of inducible reporter, measures of mRNA for gain or loss-of-signal activity can be used to understand the reporter gene at the transcription factor-level as they relate to the gene GLI1. Furthermore, this assay endpoint can be referred to as a primary readout, because this assay has produced multiple assay endpoints where this one serves a reporter gene function. To generalize the intended target to other relatable targets, this assay endpoint is annotated to the dna binding intended target family, where the subfamily is zinc finger.
Human liver HepG2 cells are transiently transfected with multiple reporter transcription units (MRTUs) in 6-well plates using FuGene 6 reagent (Roche; 3 ml FuGene/1 mg DNA). The MRTU constructs are regulated by a cis-regulating element (promoter). […] A major difference between the CIS and TRANS system is that in CIS activities of endogenous TFs are measured, whereas the TRANS assay evaluates changes in activities of exogenous, chimeric NR-Gal4 proteins. […] At the end of 24 hour incubation, total RNA was isolated using TriZol reagent (Invitrogen). The isolated RNA is then reverse-transcribed using oligo(dT) primer and Mo-MLV reverse transcriptase (Invitrogen) with DNAse I (Ambion) treatment for 30 min. The one-tenth of the produced cDNA was amplified by PCR using Taq DNA polymerase (Invitrogen) and two reporter sequence-specific primers. The PCR products were fluorescently labeled by primer extension with 6-arboxyfluorescein (6-FAM) 5'-labeled reporter sequence-specific primer (2 min at 95 C, 20 s at 68 C and 10 min at 72 C) and these products were digested with 5U of HpaI (New England Biolabs) for 2h at 37 C. The fragments were purified using Qiaquick PCR columns (Qiagen), analyzed on an ABI 3130xL genetic analyzer (Applied Biosystems) with peak positions identified by using a set of X-rhodamine (ROX)-labeled MapMarker1000 molecular weight standards (BioVentures). The raw capillary electrophoresis data was processed using Attagraph software (Attagene).

**Q.** Which outcome does the source give for `C=CC(C)(O)CC/C=C(\C)CC` (stereo not given) here?
**A.** inactive

**Q.** With `COC(C=C(C)CCC=C(C)C)OC` as the compound, how does the outcome read?
**A.** inactive

**Q.** Which outcome does the source give for `Clc1cc(Cl)c(Cl)c(Cl)c1Cl` here?
**A.** inactive

**Q.** With `CCCCCCCC(=O)OCC` as the compound, how does the outcome read?
**A.** inactive

**Q.** With `CCN1CCCC1=O` as the compound, how does the outcome read?
**A.** inactive

**Q.** With `CCCCCCCCCCCC(=O)N(C)CC(=O)O` as the compound, how does the outcome read?
**A.** inactive

**Q.** With `CC(=O)OC(C)c1ccccc1` (stereo not given) as the compound, how does the outcome read?
**A.** inactive

**Q.** Which outcome does the source give for `CCCCCCCCCCCCCc1ccccc1` here?
**A.** inactive

**Q.** For `O=S(=O)(O)c1ccc(N=Nc2c(O)ccc3ccccc23)cc1`, which outcome is on record?
**A.** inactive

**Q.** Which outcome does the source give for `N#CC1(N)CCCCC1` here?
**A.** inactive

**Q.** With `C=C(C)C(=O)OCCCCCCCCCCCC` as the compound, how does the outcome read?
**A.** inactive

**Q.** For `CC(C)(C)C1CCC(=O)CC1`, which outcome is on record?
**A.** inactive

**Q.** With `CC(C)=CCl` as the compound, how does the outcome read?
**A.** inactive

**Q.** Which outcome does the source give for `CC1CCC(C(C)(C)S)C(=O)C1` (stereo not given) here?
**A.** inactive

**Q.** Which outcome does the source give for `O=C1CCCCC1C1CCCCC1` (stereo not given) here?
**A.** inactive

**Q.** Which outcome does the source give for `Nc1ccc(Cl)c(N)c1` here?
**A.** inactive

**Q.** With `O=C(O)CCC(=O)O` as the compound, how does the outcome read?
**A.** inactive

**Q.** For `CC(=O)OCC=C(C)C`, which outcome is on record?
**A.** inactive

**Q.** Which outcome does the source give for `CCCCCC1=CCCC1=O` here?
**A.** inactive

**Q.** With `CCCCCCCOC(=O)c1ccc(O)cc1` as the compound, how does the AC50 read?
**A.** 45.7 µM (active)

**Q.** For `Fc1ccc(Br)cc1`, which outcome is on record?
**A.** inactive

**Q.** With `CC1=NN(c2ccc(S(=O)(=O)O)cc2)C(=O)C1N=Nc1ccccc1` (stereo not given) as the compound, how does the outcome read?
**A.** inactive

**Q.** Which outcome does the source give for `CC=C(C)C(C)=O` here?
**A.** inactive

**Q.** For `NC(=O)Nc1ccccc1`, which outcome is on record?
**A.** inactive

**Q.** Which outcome does the source give for `NNS(=O)(=O)c1ccc(Oc2ccc(S(=O)(=O)NN)cc2)cc1` here?
**A.** inactive

**Q.** Which outcome does the source give for `CCCCOCCOCCOC(C)=O` here?
**A.** inactive

**Q.** For `CC(=O)c1ccc(S(=O)(=O)NC(=O)NC2CCCCC2)cc1`, which outcome is on record?
**A.** inactive

**Q.** Which outcome does the source give for `CC(=O)OC1CCCCC1` here?
**A.** inactive

**Q.** Which outcome does the source give for `CCc1cccc(C)c1N(C(=O)CS(=O)(=O)O)C(C)COC` (stereo not given) here?
**A.** inactive

**Q.** For `CCCCCCCCCC[N+](C)(CCCCCCCCCC)CCC[Si](OC)(OC)OC`, which outcome is on record?
**A.** inactive

**Q.** With `COC(=O)c1ccc(C(=O)OC)c(C(=O)OC)c1` as the compound, how does the outcome read?
**A.** inactive

**Q.** For `COC(=O)CC(C)CCC=C(C)C` (stereo not given), which outcome is on record?
**A.** inactive

**Q.** For `CCC(C)(O)CCCC(C)C` (stereo not given), which outcome is on record?
**A.** inactive

**Q.** Which outcome does the source give for `CCC(C)C(=O)OCCc1ccccc1` (stereo not given) here?
**A.** inactive

**Q.** With `O=C(O)/C=C/c1ccccc1` as the compound, how does the outcome read?
**A.** inactive

**Q.** For `COC(=O)[C@H](Cc1ccccc1)NC(=O)[C@@H](N)CC(=O)O` (H-Asp-Phe-OMe), which outcome is on record?
**A.** inactive

**Q.** Which outcome does the source give for `Cc1c(O)cccc1O` here?
**A.** inactive

**Q.** With `CN1CCN(C)CC1` as the compound, how does the outcome read?
**A.** inactive

**Q.** With `C[Si]1(C)O[Si](C)(C)O[Si](C)(C)O[Si](C)(C)O[Si](C)(C)O1` as the compound, how does the outcome read?
**A.** inactive

**Q.** With `CC1=CP(=O)(c2ccccc2)CC1` (stereo not given) as the compound, how does the outcome read?
**A.** inactive

Reference: PubChem BioAssay (EPA / NIEHS)
